Each structure is given as a SMILES string. The campaign covered roughly 360,000 compounds. About 3,700 (1%) were called active. The sample holds actives, similar compounds and a random draw of the others, so the mix is not that of the screen. A number with no mark means an inactive call. Rule as the data show it: active = activation above about 30%; inactive = the rest.

Chain of D(1A) dopamine receptor (Homo sapiens) (P21728 whole entry, looked up): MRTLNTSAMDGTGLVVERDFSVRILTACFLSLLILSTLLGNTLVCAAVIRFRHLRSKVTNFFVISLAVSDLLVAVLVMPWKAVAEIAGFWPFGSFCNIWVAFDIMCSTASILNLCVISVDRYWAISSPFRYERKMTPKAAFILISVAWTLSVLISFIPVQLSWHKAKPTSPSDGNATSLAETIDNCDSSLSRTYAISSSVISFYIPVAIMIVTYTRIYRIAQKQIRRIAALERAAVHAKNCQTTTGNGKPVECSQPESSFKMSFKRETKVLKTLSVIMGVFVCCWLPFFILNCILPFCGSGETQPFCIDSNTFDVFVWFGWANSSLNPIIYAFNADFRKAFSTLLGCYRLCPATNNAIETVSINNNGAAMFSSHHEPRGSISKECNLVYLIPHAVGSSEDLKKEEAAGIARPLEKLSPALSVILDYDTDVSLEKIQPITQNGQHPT

This experiment has as its target D(1A) dopamine receptor (Homo sapiens) (UniProt P21728). Kind of experiment: Allosteric Agonists of the Human D1 Dopamine Receptor: qHTS. Also: 0% is about no effect. Particulars: HEK293 T-REx D1 cells, calcium flux, agonist mode; at 2 µM; stronger effect = higher value. A digest of the protocol: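 Tetracycline-induced HEK293 TREx D1 cells, force-coupled to calcium signalling, were dye-loaded with a no-wash calcium kit. Compound was pin-added after a 10 s baseline. Fluorescence was read kinetically at 1 cycle/s for 180 s, with calcium rises flagged as agonism.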
Consider `CCOC(=O)CN1C(C(=O)c2ccccc2)=C(OC(=O)C(C)(C)C)c2ccccc2S1(=O)=O`, for which the activation was 2.02%.
Turning to `Nc1cc(N2CCCCCC2)c2nonc2c1[N+](=O)[O-]`, the activation was 34.1% (active).
As for `Cc1ccc(-n2ncc3c(N4CCC(C(N)=O)CC4)ncnc32)cc1`, the activation is -2.06%.
As to `CO/N=C(/CS(=O)(=O)c1ccc(Br)cc1)c1ccc(OC)cc1`, the activation was 0.348%.
Consider `CN1CCN(CCCNC(=O)c2ccc(/C=C3\Oc4ccccc4N(Cc4ccc(Cl)cc4)C3=O)cc2)CC1`, for which the activation was 87.5% (active).
Turning to `CCOc1ccc(CN2CCN(Cc3c[nH]c4ccccc34)CC2)cc1`, the activation was 33.4% (active).
As for `COc1cccc2c1cc1c(=O)n(CC(=O)N3CCN(c4cccc(Cl)c4)CC3)nc(C)n12`, the figure is -0.0969%.
On to `COc1ccc(OC)c(-c2nc(C(N)=O)c3c(n2)n(-c2ccc4c(c2)OCO4)c(=O)n3C)c1`, for which the activation is -1.26%.
In the case of `Cc1cccc(Nc2cc(C)nc(-n3nc(C)cc3C)n2)c1`, the activation was -1.13%.
As for `CCOc1ccccc1CNC(=O)c1ccc2c(c1)nc1n2CCC(C)C1` (centres undefined), the figure is -0.796%.
Next, `CCCOc1ccc(-c2c(C(=O)N/N=C/c3ccco3)nnn2-c2nonc2N)cc1`: 13.8%.
As for `CCOCCCNC(=O)c1cn(CC)c2ccc(S(=O)(=O)N3CCc4ccccc4C3)cc2c1=O`, the activation is 0.286%.
As to `Cc1cc2c(s1)c1cnn(Cc3cc(F)c(Cl)cc3Cl)c(=O)c1n2C`, the activation is -0.162%.
Next, `Cc1ccccc1NC(=S)NC(=O)Cc1ccc(Cl)cc1`: 69.1% (active).
As to `Cc1c2cnn(-c3ccccc3)c(=O)c2c(C)n1C(C)C(=O)Nc1ccc(Br)cc1F` (centres undefined), the activation is 34.5% (active).
As to `CCOc1ccc(-n2c(SCC(=O)NCc3ccccc3)nc3n[nH]c(C)c3c2=N)cc1`, the activation is 1.25%.
`Cc1cccc(NC(=O)c2cc3c(C)nn(-c4ccccc4)c3s2)c1`: the activation was 2.46%.
For `CCN(CC)S(=O)(=O)c1ccc2c(c1)N(CC(=O)NCC(C)c1ccccc1)C(=O)CO2` (centres undefined), the activation is 4.4%.
As to `Cc1ccc(-c2nn(-c3ccccc3)cc2/C=C2\SC(=S)N(CCCCCC(=O)O)C2=O)o1`, the activation was 44.7% (active).
Next, `COc1ccc(NC(=O)CN2CCCN(Cc3ccccc3)S2(=O)=O)cc1`: -2.31%; `COc1ccc(C(=O)CSc2c(C(C)C)cnc3c2c(=O)n(C)c(=O)n3C)cc1`: 2.45%.
Next, `O=C(Cc1ccc(S(=O)(=O)N2CCOCC2)s1)NCCC(c1ccccc1)c1ccccc1`: 2.27%.
Take `N#C/C=C(/c1ccc(F)cc1)N1CCOCC1`: the activation was 5.96%.
As for `COc1ccc(C(=O)NC(=S)N2CCNC(=O)C2CC(=O)OC(C)C)cc1` (centres undefined), the activation is 2.67%.
As for `COc1cc(CNCCSc2nnnn2C)ccc1OCc1c(F)cccc1Cl`, the activation was 5.58%.
Regarding `OC(CNCC1CCCO1)Cn1c2ccc(Br)cc2c2cc(Br)ccc21` (centres undefined), the activation was 38.5% (active).
Next, `Cc1cccc(C(CC(=O)NCC2(c3ccccc3)CCCC2)c2ccccc2)c1O` (centres undefined): 2.41%; `O=C(NCc1ccccc1)C(=O)NCC(c1ccco1)S(=O)(=O)c1ccc(Cl)cc1` (centres undefined): 0.796%.
Consider `Cc1cccc(NC(=O)Cn2c(C(F)(F)F)nc3ccccc32)c1C`, for which the activation was 2.74%.
Turning to `Cc1cccc(N2CCN(C(=O)CCSCc3ccccc3F)CC2)c1C`, the activation was 1.3%.
On to `c1ccc(C2CNCc3c2ccc2ccccc32)cc1` (centres undefined), for which the activation is 45.9% (active).
Take `COc1ccc(N2CCN(C(=O)[C@@H](NC(=O)c3cc(OC)cc(OC)c3)C(C)C)CC2)cc1`: the activation is -0.0979%.
Next, `Cc1ccc(C(=O)Nc2sc(Cc3ccc4c(c3)OCO4)c(C)c2C(N)=O)cc1`: -1%; `N=c1n(Cc2ccc(Cl)cc2)c2ccccc2n1CC(O)c1ccco1` (centres undefined): 92.6% (active); `Cc1ccc2c(=O)c(C(=O)c3ccc(Cl)cc3)cn(CC(=O)NC3CCCCC3)c2n1`: 1.93%.
Next, `COc1ccc(CCNC(=O)CCCCn2c(=O)c3ccccc3n(Cc3ccccc3C)c2=O)cc1OC`: 13.8%.
Turning to `CC(=N\NC(=O)c1cc(Br)ccc1O)/C(=N/O)C(=O)Nc1ccccc1`, the activation is 5.39%.
As for `CCOC(=O)NN1C(=O)c2ccccc2NC1c1ccccc1O` (centres undefined), the activation is 0.398%.
Next, `O=C(COC(=O)Cc1ccccc1F)NCCc1ccccc1`: 2.43%; `CC(C)Cc1cc(C(=O)Nc2cc(Br)ccc2O)no1`: -1.17%; `CCOC(=O)/C(C#N)=C\c1c(C)cc(C)c(COC(C)=O)c1C`: 0.226%.
For `COc1ccc(NC(=O)c2ccco2)cc1NC(=O)COc1ccc(C)c(C)c1`, the activation was -1.09%.
On to `CCOC(=O)c1c(C)oc2ccc(N(C(=O)c3ccncc3)S(=O)(=O)c3ccc(CC)cc3)cc12`, for which the activation is 2.86%.
`O=C(CSc1nc2c(c(=O)[nH]1)CN(Cc1ccc(F)cc1)CC2)Nc1ccccc1Cl`: the activation is 3.05%.
Turning to `Cc1oc(-c2ccccc2F)nc1CN1CCC(C(=O)NCCc2ccc(Cl)cc2)CC1`, the activation is 34.8% (active).
In the case of `CC(=O)N1CCc2cc(Br)cc(S(=O)(=O)CCC(=O)NCCc3ccc(Cl)cc3)c21`, the activation was 1.1%.
Next, `COc1ccccc1N1CCN(C(CNC(=O)C(=O)NCc2ccc(C)cc2)c2cccnc2)CC1` (centres undefined): 3.64%.
`COC(=O)c1ccc(Sc2ccc(F)cc2)c(N)c1`: the activation is 2.52%.
As for `COc1cccc(NC(=O)C(=O)NCC(c2ccc3c(c2)OCO3)N2CCN(C)CC2)c1` (centres undefined), the figure is 5.73%; as for `Cc1ccc(NC(=O)CSc2nc3c(c(=O)[nH]2)CN(Cc2ccc4c(c2)OCO4)CC3)cc1C`, 2.15%.
In the case of `Fc1ccccc1CCNc1nnnn1-c1ccccc1`, the activation is 5.56%.
Next, `CCOC(=O)c1ccc(NC(=O)CCS(=O)(=O)c2ccc(C)cc2)cc1`: 1.55%; `COC(=O)c1ccc(NC(=O)c2cc(S(=O)(=O)N3CCC(C)CC3)cn2C)cc1`: 6.51%; `Cc1cccc(NC(=O)N2CCC(CN3CCc4ccccc4C3)CC2)c1C`: 6.8%.
Next, `O=C(/C=C/c1ccccc1)Nc1cc(-c2nc3cc(Cl)ccc3o2)ccc1Cl`: -1.26%; `Cn1c(=O)[nH]c(=O)c2c1nc(NCCc1ccccc1)n2Cc1ccc(F)cc1`: -2.2%; `CCOC(=O)C1CCN(Cc2ccc(-c3ccccc3)cc2)CC1`: 5.56%.
Consider `CC(C)/C=N/NC(=O)c1cc(Br)ccc1O`, for which the activation was 32.1% (active).
`Cc1ccc(S(=O)(=O)NCCNC(C)c2ccc(Br)cc2)cc1` (centres undefined): the activation was 6.77%.
As for `Cc1ccc(OCCNC(=O)CCNS(=O)(=O)c2ccc(Br)cc2)cc1`, the figure is 74% (active); as for `COCCCNC(=O)c1c(NC(=O)c2cc(=O)c3cc(C)c(C)cc3o2)sc2c1CCCC2`, -1.72%; as for `O=C(NCCc1ccccc1)c1ccc2c(c1)N(Cc1ccccc1)C(=O)c1ccccc1S2(=O)=O`, 5.9%.
For `COc1ccccc1NC(=O)c1sc2nc(C)c(C(=O)Nc3ccc(Cl)cc3)c(-c3ccc(Br)cc3)c2c1N`, the activation is 48.4% (active).
Regarding `COc1ccccc1CNC(=O)C(=O)NCC(c1cccs1)S(=O)(=O)c1cccs1` (centres undefined), the activation was 7.48%.
For `CCCn1nc(C(=O)N2CCCc3ccccc32)c2ccccc2c1=O`, the activation is 0.113%.
Regarding `CCOC(=O)N1CCc2c(sc3c2c(=O)n(-c2ccc(CC)cc2)c(=O)n3C)C1`, the activation is -0.644%.
For the compound `Cc1ccc(Cl)cc1NC(=O)C(C)n1nnc2sc(-c3ccccc3)cc2c1=O` (centres undefined), the activation was -0.45%.
With `CCOc1ccc(CN2CCCN(C)CC2)cc1`, the activation was 1.05%.
As to `CCC1CCCCN1S(=O)(=O)c1ccc(NC(=O)c2cc(=O)c3ccccc3o2)cc1` (centres undefined), the activation was 0.0446%.
Regarding `CC(NC(=S)Nc1ccc(OC(F)F)cc1)c1ccc(F)cc1` (centres undefined), the activation was 41.7% (active).
For `Cc1noc(/C=C/N(C)C)c1S(=O)(=O)N1CCCC(C(=O)Nc2cccc(F)c2)C1` (centres undefined), the activation is 5.84%.
As for `O=C(NC(=S)Nc1ccc(Cl)cc1Cl)C1CC1`, the activation was 1.23%.
Take `COC(=O)c1cc(C(=O)CSc2nc(C)cc(C)n2)ccc1O`: the activation is 257% (active).
For the compound `O=C(Nc1nnc(S(=O)(=O)N2CCCc3ccccc32)s1)c1cccc(F)c1`, the activation was 0.00305%.
As for `Cc1ccc(-c2cc(C(F)(F)F)c(C#N)c(SCC(=O)Nc3ccccc3)n2)cc1`, the activation was 76.6% (active).
For `CCNC(=O)CC1C(=O)N(c2ccc(F)cc2)C(=O)N1Cc1ccc(C)cc1` (centres undefined), the activation was -1.09%.
Turning to `COc1ccc(OCC(O)CN(C)C(=O)C(C)Oc2ccccc2)cc1` (centres undefined), the activation was 3.18%.
Turning to `O=c1c(-c2ccc(Cl)cc2)[n+]([O-])c2ccccc2n1OCc1nc2ccccc2[nH]1`, the activation is -0.955%.
As for `CC(NC(=S)Nc1ccc(S(N)(=O)=O)cc1)c1ccc2c(c1)OCO2` (centres undefined), the figure is 3.07%.
On to `COc1cccc(-c2ccc3c(c2)S(=O)(=O)c2cccc(C(=O)O)c2C3=O)c1OC`, for which the activation was 0.629%.
For `O=C(CNC(=O)c1ccccc1)OC(C(=O)Nc1cc([N+](=O)[O-])ccc1F)c1ccccc1` (centres undefined), the activation was 1.22%.
Take `O=C(CCc1cn(Cc2ccc(F)cc2)c2ccccc12)NC1CCCCC1`: the activation was 4.91%.
Turning to `CCNS(=O)(=O)c1cc(-c2nnc(Nc3cccc(C(F)(F)F)c3)c3ccccc23)ccc1C`, the activation was 4.19%.
For `Cc1ccc(C)c(N2CCN(CCCNC(=O)Nc3ccc(Cl)cc3)CC2)c1`, the activation was 65.5% (active).
Next, `Cc1cc(OCC(=O)NCC2(N(C)C)CCCCC2)cc(C)c1Cl`: 9.34%.
On to `CCOC(=O)N1CCc2c(sc(NCc3cccc(F)c3)c2C(=O)Nc2ccccc2OCC)C1`, for which the activation is -1.06%.
`Cc1ccc2c(=O)c(C(=O)c3cccc(Cl)c3)cn(CC(=O)NCc3ccccc3)c2n1`: the activation is 0.234%.
Regarding `C=CCOc1cccc(C2C(C(=O)c3ccc(C)o3)=C(O)C(=O)N2c2nnc(C)s2)c1` (centres undefined), the activation is 29.7%.
Next, `Fc1cccc(-n2ncc3c2ncn2nc(-c4ccccc4Cl)nc32)c1`: -0.538%.

Values taken from PubChem BioAssay AID504660 (National Center for Advancing Translational Sciences (NCATS), 2011).
